ELG1 genotox – qHTS screen for small molecules that induce genotoxicity in human embryonic kidney (HEK293T) cells expressing luciferase-tagged ELG1. Potency, µM (highest dose often 46 µM), for inactives: at the top dose activity change, positive = activation, usual class: activators. 330,000 compounds, 1.3% hits. AID 504466, 2011. HEK293T ELG1-luciferase reporter, luminescence, 16 h; further: % of control where 0% means no effect; nearly all actives have a fitted effect of over 60% in size
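HEK293T cells expressing luciferase-tagged ELG1 were treated with compound or DMSO for 16 hr at 37°C. Luciferase activity was then read after 30 min with ONE-Glo at room temperature; rising signal flags genetic stress.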
FLuc counter – qHTS profiling assay for firefly luciferase inhibitor/activator using purifed enzyme and Km concentrations of substrates (counterscreen for miR-21 project); Luciferin 4-monooxygenase (Photinus pyralis), P08659; purified FLuc, Km substrates, luminescence inhibition; Potency, µM (titrated, usually from 57.5 µM), inactives show top-dose activity change, negative = inhibition, actives largely listed as inhibitors; 360,000 compounds, 6.9% hits; AID 588342, 2011;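 further: plate controls were vehicle for no effect and reference inhibitor for full effect; nearly all actives have a fitted effect of over 55% in size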
Target sequence (P08659 whole entry, looked up): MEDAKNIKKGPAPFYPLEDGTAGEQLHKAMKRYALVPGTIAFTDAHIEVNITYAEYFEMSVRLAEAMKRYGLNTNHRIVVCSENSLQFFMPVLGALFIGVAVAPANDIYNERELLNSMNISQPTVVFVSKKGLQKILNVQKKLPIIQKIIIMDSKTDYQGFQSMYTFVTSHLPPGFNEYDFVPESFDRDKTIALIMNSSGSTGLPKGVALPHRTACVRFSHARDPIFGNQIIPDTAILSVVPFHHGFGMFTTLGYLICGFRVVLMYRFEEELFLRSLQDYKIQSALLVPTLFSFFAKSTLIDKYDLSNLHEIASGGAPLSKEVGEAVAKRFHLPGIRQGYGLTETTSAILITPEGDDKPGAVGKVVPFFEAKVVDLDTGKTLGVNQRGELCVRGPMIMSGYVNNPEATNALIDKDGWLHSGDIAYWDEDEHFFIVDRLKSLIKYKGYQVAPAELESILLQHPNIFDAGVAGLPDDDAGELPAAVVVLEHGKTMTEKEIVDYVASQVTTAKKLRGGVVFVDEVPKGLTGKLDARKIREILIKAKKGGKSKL
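Purified P. pyralis luciferase (10nM final) with 10uM D-luciferin and 10uM ATP (Km levels) in 50mM Tris acetate pH 7.5, 10mM Mg acetate, 0.01% Tween-20, 0.05% BSA; qHTS 6-point titration, ~60 µM downward; luminescence read.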
SMN2 splice enh – qHTS Assay for Enhancers of SMN2 Splice Variant Expression. HEK293 SMN2-luciferase splicing reporter, luminescence, 30-36 h. AID 1458, 2008. 210,000 compounds, 2.8% hits. Potency, µM (doses to about 46.1 µM), for the others: top-dose activity change, positive = activation, hits mostly activators; further: % of control where 0% means no effect; nearly all actives have a fitted effect of over 55% in size
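HEK293 cells carry an SMN2 […]–luciferase reporter in which exon 7 inclusion puts luciferase in frame. Cells were plated 10-12 h before compound addition, then incubated 30-36 h at 37C. ONE-Glo luminescence was read; sodium butyrate at 4.5 mM final served as control.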
NPC1 promoter act – qHTS Assay for NPC1 Promoter Activators; Potency, µM (titrated, usually from 9.22 µM), for inactives: top-dose activation, actives largely listed as activators; 320,000 compounds, 2.4% hits; Huh7 NPC1 promoter luciferase reporter, 24 h; further: % of control where 0% means no effect; nearly all actives have a fitted effect of over 60% in size
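Luminescence read-out of NPC1 promoter-driven luciferase in stably transfected Huh7 cells; compounds delivered in DMSO and left 24 h at 37C, 5% CO2, qHTS titration format.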
Rab9 prom act – qHTS Assay for Rab9 Promoter Activators; Huh7 Rab9 promoter-luciferase reporter, luminescence, 24 h; Potency, µM (top dose mostly 9.22 µM), without a hit: at the top dose activation, negative = inhibition, hits mostly activators; 320,000 compounds, 2.8% hits; AID 485297, 2010; further: % of control where 0% means no effect; nearly all actives have a fitted effect of over 60% in size
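Rab9 promoter-driven luciferase in stably transfected Huh7 cells; 1500 cells/well rested 2 h, exposed to compound in DMSO for 24 h at 37 °C, 5% CO2. Luminescence read 10 min after adding luciferase reagent at ambient temperature.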
* marks the source's active call; other numbers are inactive results; ? = inconclusive; nt = no result shown; [ ] = remark or other dose. Shown are actives, neighbours in structure and some others; about 7.4% of the full set was active somewhere. The call rests on the fitted dose curve; in most records, active means well fitted curve in the direction sought with a large enough effect; inconclusive means small, poorly fitted or top-dose-only effect, or another doubt; inactive means no such curve, though single readings can be large; an effect the other way counts as inactive or inconclusive. Potency means the concentration at half of the fitted maximal effect.

SMILES	ELG1 genotox	FLuc counter	SMN2 splice enh	NPC1 promoter act	Rab9 prom act
Nc1nnc(CC(=O)N/N=C/c2ccccc2OCc2ccccc2F)s1	-2.4%	1.4%	nt	0.8%	-0.1%
Cc1ccc(/C=C/c2nnc(-c3cccs3)o2)cc1	?	1.69µM*	10µM*	0.355µM*	0.891µM*
CCOc1ccc(C2C=C(c3ccc(C)cc3)Nc3nnnn32)cc1 (stereo not given)	1.4%	-1.4%	-9.0%	3.8%	2.8%
Cc1ccc(Cn2ncc3c(NCCN(C)C)ncnc32)cc1	1.2%	3.3%	nt	-4.2%	-1.9%
Cc1ccc(C(=O)O/N=C(\c2ccccc2)c2cccnc2)cc1	2.4%	16.9µM*	-10.3%	-3.1%	0.9%
COCCCNc1nc2ccccc2nc1NS(=O)(=O)c1cccc(C)c1	-2.3%	1.7%	nt	-2.0%	3.5%
Cc1ccc2nc(NC(=O)COC(=O)c3ccccn3)sc2c1	0.0%	15.1µM*	?	?	?
Cc1ccc(OCCCN2CCOCC2)c([N+](=O)[O-])c1	?	21.3µM*	?	?	?
CC(Sc1nc2ccccc2[nH]1)C(=O)Nc1ccc2c(c1)OCCO2 (stereo not given)	-0.3%	21.3µM*	-5.2%	-2.2%	0.1%
COc1ccc(Cl)cc1S(=O)(=O)N1CCC(C(=O)N2CCOCC2)CC1	-4.0%	4.2%	nt	-0.2%	-1.4%
Cc1ccn2c(=O)nc(SCC(=O)c3ccccc3)nc2c1	?	15.1µM*	nt	?	?
CCc1c(C)sc(NC(=O)c2noc(C)c2[N+](=O)[O-])c1C#N	2.6%	10.7µM*	-25.5%	-1.5%	3.5%
COc1ccc(NC(=O)CN2CCCCC2)c([N+](=O)[O-])c1	7.3%	?	29.3%	24.2%	10.7%
COC(=O)c1sccc1NC(=O)Nc1cccc([N+](=O)[O-])c1	6.5%	6.75µM*	nt	-1.9%	11.8%
CCOc1ccc(NC(=O)CSc2nc3ccccc3nc2N2CCCC2)cc1	0.1%	2.5%	nt	0.8%	-2.1%
COc1ccc(CNC(=O)c2ccc3nc(CCc4ccccc4)oc3c2)c(OC)c1	nt	-16.9%	nt	nt	nt
O=C(N/N=C/c1c(O)ccc2ccccc12)c1[nH]ncc1Br	?	6.75µM*	-79.3%	-6.9%	-18.4%
O=C(NCc1ccccc1)c1ccc(CSc2nc3cccnc3n2Cc2ccccc2F)cc1	nt	-14.5%	nt	nt	nt
CC(C)(C)C1CCc2sc(C(=O)NNC(=O)CCl)cc2C1 (stereo not given)	?	4.78µM*	-17.7%	-42.4%	-44.7%
CC1CC(=O)c2cnc(Nc3cccc(C(F)(F)F)c3)nc2C1 (stereo not given)	7.0%	?	-0.4%	18.6%	?
COc1ccc2nc(-c3ccccc3)[nH]c2c1	1.3µM*	2.13µM*	6.31µM*	2.82µM*	1.58µM*
CCOC(=O)c1cc(C(=O)Nc2cccc(C)c2)nn1C	?	4.78µM*	12.6µM*	1.58µM*	1.41µM*
CC(C)(C)C1CCC(=NOC(=O)c2ccc(F)cc2)CC1 (stereo not given)	-0.3%	19µM*	1.3%	-6.9%	3.4%
FC(F)(F)c1cccc(N2CCN(C3CC4CCC3C4)CC2)c1 (stereo not given)	-1.7%	-8.8%	nt	-0.2%	-2.1%
Cc1ccccc1C(=O)Nc1cccc(NC(=O)c2ccccc2[N+](=O)[O-])c1	3.2%	?	nt	-3.2%	10.5%
SMILES	ELG1 genotox	FLuc counter	SMN2 splice enh	NPC1 promoter act	Rab9 prom act
CC1Cc2ccccc2N1C(=O)CSc1nncn1C (stereo not given)	0.9%	-1.1%	15.8%	-1.8%	6.0%
COCCc1nc2ccc(C(=O)N3CCCCC3COC)cc2o1 (stereo not given)	4.1%	-3.2%	nt	0.0%	-4.3%
COC(=O)c1ccccc1NC(=O)CSc1nc2ccccc2nc1Cc1ccccc1OC	nt	-2.3%	nt	nt	nt
O=C(Nc1ccc(NC(=O)c2cccc([N+](=O)[O-])c2)cc1)c1cccc([N+](=O)[O-])c1	12.7%	-18.4%	nt	16.2%	14.9%
O=C(O)c1ccc(-c2nc3scc(-c4ccccc4)c3c(=O)[nH]2)cc1	-1.1%	9.53µM*	nt	0.4%	-9.9%
CCOC(=O)Cc1csc(NC(=S)NC(=O)c2ccc(Cl)cc2)n1	0.0%	12µM*	-0.9%	-6.7%	-10.0%
O=C(NN1C(=O)NC2(CCCCC2)C1=O)c1ccc(-c2ccc([N+](=O)[O-])cc2)o1	-19.2%	-2.8%	nt	1.2%	-0.9%
COc1ccc(CNC(=O)c2oc3c(c2C)-c2nn(Cc4ccccc4Cl)cc2CC3)cc1	nt	-5.5%	nt	nt	nt
Fc1ccccc1COc1ccc(-c2nnn(Cc3ccccc3F)n2)cc1	-1.8%	-16.5%	-10.8%	4.1%	0.1%
CC(=O)C(Cc1ccccc1)NC(=O)COC(=O)c1cccc(C)c1[N+](=O)[O-] (stereo not given)	1.4%	nt	nt	nt	nt
COc1cccc(-c2cc(N3C(=O)Nc4ccccc4N3O)n[nH]2)c1	0.7%	15.1µM*	-5.6%	3.8%	-2.6%
CCN(Cc1ccccc1)C(=O)Cn1c(=O)oc2cc(S(=O)(=O)N3CCCCCC3)ccc21	nt	0.5%	21.7%	nt	nt
COc1ccc2c(c1)O[C@@H](c1cccc(C(F)(F)F)c1)[C@H](OC(=O)NC1CCCC1)C2=O	nt	nt	-4.0%	nt	nt
Cc1ccc(C(=O)COC(=O)c2ccccc2N2C(=O)C3C4CCC(C4)C3C2=O)cc1C (stereo not given)	-0.9%	12µM*	-10.3%	-3.2%	12.3%
Cc1ccc(Nc2nc(N)nc(CSc3nc(C)cc(C)n3)n2)cc1	nt	-13.9%	-3.5%	nt	nt
O=C(COC(=O)c1cc(-c2cccs2)nc2ccccc12)c1ccc(F)cc1	nt	?	-9.4%	nt	nt
C[C@H]1Cc2c(COc3ccccc3)nc3c(c2CO1)CN(C(=O)c1cc(I)ccc1F)CC3	nt	nt	-15.4%[9.22 µM]	nt	nt
FC(F)(F)c1cnc(-c2cnc(-c3ccccn3)nc2)c(Cl)c1	1.9%	10.7µM*	11.2µM*	?	0.708µM*
COc1cc(C)c2c(=O)cc(-c3ccccc3)oc2c1	nt	nt	11.2µM*	nt	nt
COc1cc(/C=C(/NC(=O)c2ccccc2)C(=O)N2CCOCC2)c([N+](=O)[O-])cc1OC	13.4%	-0.2%	nt	0.2%	7.3%
O=C(COC(=O)C1CCCCC1)NCCc1ccccc1	-0.2%	16.9µM*	-1.3%	0.5%	-1.8%

Source: PubChem
